Screens (PubChem BioAssay)
BioA inh – BioA (M. tuberculosis) enzyme inhibition | purified M. tuberculosis BioA enzyme, plate reader | 360,000 tested, 0.096% active | inhibition, % at 9.99 µM; in the data active = inhibition above about 40%; inconclusive = no clear call, values can overlap the other calls
FadD28 FP inh – blocks FadD28 binding to the bisubstrate probe; 360,000 tested, 0.22% active; fluorescence polarization; AID 588549; inhibition, % at 12.5 µM; in the data active = inhibition above about 8.5%, passing the limit was not always enough; inconclusive = no clear call, values can overlap the other calls
BH1578 lux ind – quorum light induction in luxS cqsA deficient V. cholerae; V. cholerae BH1578 lux reporter, luminescence, 6 h; AID 588436; activation, % at 18.7 µM; 350,000 tested, 0.16% active; in the data active = activation mostly above about 9.7%, no sharp cut-off; inconclusive = no clear call, values can overlap the other calls; inactive = mostly below about 3.7%
Yp Topo-I inh – inhibitors of Yersinia pestis topoisomerase I; activity, % at 10 µM; 360,000 tested, 0.064% active; Y. pestis Topo-I cleavage product accumulation, plate reader; in the data active = activity above about 50%, passing the limit was not always enough; inconclusive = no clear call, values can overlap the other calls
TcdB GH inh – inhibitors of Clostridioides difficile toxin B glycohydrolase; P18177; TcdB glycohydrolase enzymatic assay, plate reader; inhibition, % at 9.99 µM; AID 652162; 350,000 tested, 0.24% active; in the data active = inhibition above about 10%
Target sequence (P18177 whole entry, looked up): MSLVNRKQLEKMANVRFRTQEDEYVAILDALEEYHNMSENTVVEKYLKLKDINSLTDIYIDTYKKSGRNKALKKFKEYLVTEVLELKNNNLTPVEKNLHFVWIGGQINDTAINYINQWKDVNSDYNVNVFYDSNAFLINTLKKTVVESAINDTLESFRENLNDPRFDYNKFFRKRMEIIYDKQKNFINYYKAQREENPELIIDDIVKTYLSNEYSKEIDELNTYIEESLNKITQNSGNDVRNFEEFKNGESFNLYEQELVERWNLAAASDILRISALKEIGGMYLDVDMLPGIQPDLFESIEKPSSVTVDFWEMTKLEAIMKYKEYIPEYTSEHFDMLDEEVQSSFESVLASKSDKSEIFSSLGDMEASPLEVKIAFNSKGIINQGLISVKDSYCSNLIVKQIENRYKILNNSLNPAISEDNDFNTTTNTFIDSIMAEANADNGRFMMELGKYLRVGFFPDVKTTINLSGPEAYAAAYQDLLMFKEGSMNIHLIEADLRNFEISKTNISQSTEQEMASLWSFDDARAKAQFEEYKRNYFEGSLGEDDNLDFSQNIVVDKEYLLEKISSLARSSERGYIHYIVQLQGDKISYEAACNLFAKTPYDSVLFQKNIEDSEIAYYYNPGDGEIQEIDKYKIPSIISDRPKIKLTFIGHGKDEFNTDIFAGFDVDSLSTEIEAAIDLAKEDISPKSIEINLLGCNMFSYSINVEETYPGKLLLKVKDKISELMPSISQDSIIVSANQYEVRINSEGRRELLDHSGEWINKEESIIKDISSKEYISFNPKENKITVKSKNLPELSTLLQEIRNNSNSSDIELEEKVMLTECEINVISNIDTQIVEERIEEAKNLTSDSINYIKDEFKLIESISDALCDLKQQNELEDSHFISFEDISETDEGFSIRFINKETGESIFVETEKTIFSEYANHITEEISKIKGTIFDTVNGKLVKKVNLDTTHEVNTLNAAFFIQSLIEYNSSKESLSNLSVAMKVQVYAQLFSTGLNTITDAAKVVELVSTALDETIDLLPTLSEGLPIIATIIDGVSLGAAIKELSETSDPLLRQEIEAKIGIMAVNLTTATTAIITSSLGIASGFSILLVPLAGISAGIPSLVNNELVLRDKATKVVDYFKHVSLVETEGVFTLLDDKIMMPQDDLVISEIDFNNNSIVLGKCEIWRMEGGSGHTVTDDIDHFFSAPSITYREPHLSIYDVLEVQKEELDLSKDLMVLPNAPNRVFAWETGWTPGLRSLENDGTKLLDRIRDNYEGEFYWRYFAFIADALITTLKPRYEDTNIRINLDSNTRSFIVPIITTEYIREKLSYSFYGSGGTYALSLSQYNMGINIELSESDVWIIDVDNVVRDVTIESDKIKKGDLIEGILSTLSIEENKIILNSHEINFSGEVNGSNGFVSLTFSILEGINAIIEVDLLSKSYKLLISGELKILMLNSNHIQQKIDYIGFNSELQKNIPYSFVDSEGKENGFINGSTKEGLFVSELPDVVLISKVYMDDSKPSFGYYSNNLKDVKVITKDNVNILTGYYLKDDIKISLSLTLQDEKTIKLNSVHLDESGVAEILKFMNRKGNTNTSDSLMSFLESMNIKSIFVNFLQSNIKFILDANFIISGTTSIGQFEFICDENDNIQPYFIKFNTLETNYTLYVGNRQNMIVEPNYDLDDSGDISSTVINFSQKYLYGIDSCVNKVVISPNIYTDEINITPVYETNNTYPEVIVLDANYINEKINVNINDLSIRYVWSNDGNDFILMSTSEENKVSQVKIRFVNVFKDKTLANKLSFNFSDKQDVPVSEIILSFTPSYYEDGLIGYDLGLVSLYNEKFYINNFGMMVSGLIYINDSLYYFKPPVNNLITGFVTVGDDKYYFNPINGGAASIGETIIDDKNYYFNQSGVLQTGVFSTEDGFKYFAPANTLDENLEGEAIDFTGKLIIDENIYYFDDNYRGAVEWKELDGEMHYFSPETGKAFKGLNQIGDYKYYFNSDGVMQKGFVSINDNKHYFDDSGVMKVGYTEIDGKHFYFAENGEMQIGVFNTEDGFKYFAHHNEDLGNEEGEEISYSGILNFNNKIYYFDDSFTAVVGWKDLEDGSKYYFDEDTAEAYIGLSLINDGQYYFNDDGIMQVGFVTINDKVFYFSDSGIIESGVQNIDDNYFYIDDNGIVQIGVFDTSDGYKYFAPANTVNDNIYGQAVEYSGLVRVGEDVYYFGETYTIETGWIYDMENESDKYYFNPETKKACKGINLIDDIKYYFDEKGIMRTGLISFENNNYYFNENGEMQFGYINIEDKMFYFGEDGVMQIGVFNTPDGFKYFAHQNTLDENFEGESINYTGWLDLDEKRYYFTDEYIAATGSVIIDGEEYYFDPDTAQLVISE
* hit, by the source's call; i = inactive; ? = inconclusive; . = not tested or not shown. The list is not random: actives were taken first. Their share in the collection is about 0.61%.

SMILES | BioA inh | FadD28 FP inh | BH1578 lux ind | Yp Topo-I inh | TcdB GH inh
Cc1c(COc2ccc3ccccc3c2)nnn1CC(=O)NS(=O)(=O)c1ccccc1C(F)(F)F | 0 | -1 | 0 | 17 | -5
CCCNC(=O)N1[C@H](C#N)[C@H](c2ccccc2-c2ccc(F)cc2)[C@@H]1CO | . | . | . | . | 0
COc1ccc(/C=N/NC(=O)CN(Cc2ccccc2)S(=O)(=O)c2ccc3c(c2)OCCO3)cc1 | . | -2 | 0 | 35 | .
Cc1cc(N/N=C/c2ccc(N(C)C)cc2)c2ccccc2n1 | 6 | 0 | 0 | 8 | 1
C[C@@H]1CN([C@H](C)CO)C(=O)Cc2cc(NC(=O)CCCCCC(=O)Nc3ccccc3N)ccc2O[C@H]1CN(C)S(C)(=O)=O | -1 | . | . | . | 0
CCc1cccc2c(C(=O)COC(=O)c3ccccc3)c[nH]c12 | -1 | 18* | i | -1 | 1
C/C=C/c1ccc2c(c1)O[C@@H](CN(C)C(=O)C1CC1)[C@H](C)CN([C@H](C)CO)S2(=O)=O | 7 | . | . | . | .
Cc1c(N2C(=O)SC(CC(=O)O)C2=O)c(=O)n(-c2ccccc2)n1C (stereo not given) | 0 | 1 | 36* | 4 | .
COc1cc(N=Nc2cccc(S(N)(=O)=O)c2)c2ccccc2c1N | 1 | 9.7* | i | -30 | 0
Cc1ccc(C(=O)NNC(=O)c2ccc(NS(=O)(=O)c3cccs3)cc2)s1 | 1 | 2 | -1 | -1 | 2
CC(=O)Oc1cccc2c1C(=O)C1CC=CC(OC(C)=O)C1C2=O (stereo not given) | . | 0 | . | 61* | -1
CCOC(=O)c1ccc(NC(=S)NNC(=O)C2(C)CC2(Cl)Cl)cc1 (stereo not given) | 0 | 15* | i | 0 | .
NS(=O)(=O)c1ccc(NC(=S)NCc2ccc3c(c2)OCO3)cc1 | . | 0 | 0 | -5 | 12*
C=CCOc1ccc(CNc2ccc3[nH]c(=O)[nH]c3c2)cc1OC | . | 1 | 1 | -8 | -1
N#C/C(=C\c1coc2ccc(O)cc2c1=O)C(=O)Nc1nc2ccccc2s1 | -31 | 29* | 0 | -23 | -5
OC(CNCc1ccccc1)c1ccccc1 (stereo not given) | 0 | -4 | 0 | -4 | 0
CC(C)n1c(O)c(N=Nc2ccc(Cl)c(C(=O)O)c2)c2ccccc21 | -1 | 11* | 5 | -1 | -2
C[C@H]1CN([C@@H](C)CO)S(=O)(=O)c2ccc(-c3cccc(C(=O)N(C)C)c3)cc2O[C@@H]1CN(C)C | 0 | . | . | . | 1
C[C@H](CO)N1C[C@H](C)[C@@H](CN(C)C(=O)C2CCC2)Oc2cc(-c3cccnc3)ccc2S1(=O)=O | 2 | . | . | . | 0
Cc1cc(C(=O)N2CCN(C/C=C/c3ccccc3)CC2)cs1 | . | -1 | -1 | 25 | 1
COc1cccc(C(=O)OCC(=O)NC(=O)NC2CCCC2)c1O | . | 12* | 2 | 4 | -1
COc1ccccc1CNC(=O)C[C@H]1CC[C@H]2[C@@H](COC[C@H](O)CN2Cc2cccc(-c3ccncc3)c2)O1 | 2 | . | . | . | .
CC(=O)Oc1cccc2c1C(=O)c1c(OC(C)=O)cc(C(=O)O)cc1C2=O | -1 | 3 | -3 | 8 | 3
O=[N+]([O-])c1c(Nc2ccccc2O)ccc2nonc12 | 3 | -2 | 0 | -3 | 13*
Cc1cc(-c2ccc(NS(=O)(=O)c3ccccc3)c(C)c2)ccc1NS(=O)(=O)c1ccccc1 | -1 | -1 | -3 | -5 | 12*
SMILES | BioA inh | FadD28 FP inh | BH1578 lux ind | Yp Topo-I inh | TcdB GH inh
CC(=O)Nc1ccc2c(c1)C(=O)N(C)[C@@H]1CC[C@H](CC(=O)NCc3ccc4c(c3)OCO4)O[C@@H]1CO2 | 0 | . | . | . | .
COc1cc(CCNC(=O)c2ccccc2NC(=O)C2=C(C)OCCS2)cc(OC)c1OC | 3 | -2 | -1 | 11 | 2
COCCNC(=O)c1cc2c(c(-c3cccc(C#CCN(C)C)c3)n1)[C@H](CCO)N(S(=O)C(C)(C)C)C2 (stereo not given in full) | -2 | . | . | . | 10*
Cc1ccc(Cl)cc1C1=CC(=O)C[C@H](c2ccc(F)cc2)C1 | -2 | -3 | i | 69* | 1
O=C(CNC(=O)c1ccccc1Br)N/N=C/c1ccc(O)cc1 | . | -3 | 0 | 2 | 13*
CC(C)CCN1C(N(C)C)=NC[C@@H]1C | 0 | 0 | 26* | 3 | 0
COc1cccc(NC(=O)Cn2c(=O)oc3cc(S(=O)(=O)N4CCCC4)ccc32)c1 | 4 | 24* | i | -3 | 1
CN1CCN(c2cc(N3CCN(C(=O)c4ccco4)CC3)c3c4c(onc24)-c2ccccc2C3=O)CC1 | 0 | 1 | i | -3 | .
O=C1NC(=S)S/C1=C\c1cc(Cl)cc(Cl)c1O | 4 | 33* | -2 | 4 | -1
CC(C)CC(=O)N1CCN(Cc2ccc(Br)cc2)CC1 | -1 | -1 | 0 | 7 | 11*
